Test results as given in PubChem BioAssay (Tox21).
Several values for one entry are separate records, joined by “and”; a condition that tells them apart may be missing. Equal values may be shown once. Inconclusive results are not listed. Unmarked numbers belong to inactive results. Activity calls are given as the source filed them. Unless noted, calls follow the shape of the full dose curve.
% is scaled to controls: 0 for no effect and ±100 for the full control effect.

Assay: qHTS assay to identify small molecule agonists of the hypoxia (HIF-1) signaling pathway (AID 1224846; active = well fitted activation curve with a large enough effect in the signal ratio in the repeat runs, not every such curve was filed as active; the % refers to the signal ratio)
Conditions: HRE-bla ME-180 cells, beta-lactamase ratio, 17 h; series mostly up to 76.8 µM; activation: at the top concentration
Procedure, shortened: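 Compounds from the Tox21 10K library, dissolved in DMSO, are tested for induction of a hypoxia response element–controlled beta-lactamase reporter in ME-180 cells. Exposure lasts 17 hrs at 37C after a 5 hr settling period, followed by CCF4-AM FRET substrate.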
With `Clc1cccnc1` the “activation” value was -1.43%.
Molecule `CCC(=O)CC(C)CC` (stereo not given) has an activation of 0.22% [at 0.291 µM].
For `O=Cc1ccc(F)cc1`, the “activation” value was -1.45%.
For `CCOB(OCC)OCC`, the “activation” value was 0.134%.
In the case of `C=CC(=C)CCC=C(C)C`, the “activation” value is reported as -1.29%.
With `c1ccc(Sc2ccccc2)cc1` the “activation” value was -0.385%.
In the case of `Cc1cc(C)c(C=O)c(C)c1`, the “activation” value is reported as 0.692%.

Assay: qHTS assay to identify small molecule agonists of H2AX - cell viability counter screen (AID 1224847); also: nearly all actives have a fitted effect of over 30% in size; also: potency is read from the fitted curve at half-maximal effect;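 as to activity change, negative = cytotoxicity: wild-type CHO-K1 cells; top concentration of the series differs between compounds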
Conditions: CHO-K1 viability, CellTiter-Glo luminescence, 3 h; series mostly up to 154 µM; activity change, negative = cytotoxicity: at the top concentration
Procedure, shortened: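 For this counter screen, overnight-attached CHO-K1 cells received test compounds (15 concentrations, 0.76% DMSO final); 3 hr later at 37C, CellTiter-Glo reagent was added and luminescence recorded after 30 min at room temperature.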
For `Clc1cccnc1`, the “activity change, negative = cytotoxicity” value was -0.491%.
In the case of `C=C[C@](C)(O)CC[C@@H]1[C@@]2(C)CCCC(C)(C)[C@@H]2CC[C@@]1(C)O`, the Potency is reported as 113 µM (active).
In the case of `Clc1nc2ccccc2s1`, the “activity change, negative = cytotoxicity” value is reported as 0.651%.
In the case of `O=C(O)CCn1c2c(c3ccccc31)C[C@H](NS(=O)(=O)c1ccc(F)cc1)CC2`, the “activity change, negative = cytotoxicity” value is reported as -2.67% [at 70.9 µM].
For `CC(C)=CC1CC(C)CCO1` (stereo not given), the “activity change, negative = cytotoxicity” value was 2.22%.
In the case of `S=C(SSSSSSC(=S)N1CCCCC1)N1CCCCC1`, the activity change, negative = cytotoxicity is reported as -11.5% [at 31.6 µM].
Molecule `CCC(=O)CC(C)CC` (stereo not given) has an activity change, negative = cytotoxicity of -3.23% [at 0.582 µM].
For `O=Cc1ccc(F)cc1`, the “activity change, negative = cytotoxicity” value was -0.293%.
For `CCOC(=O)N1CCC(=C2c3ccc(Cl)cc3CCc3cccnc32)CC1`, the Potency was 61.9 µM (active).
With `Cc1ccc(CCn2c3c(c4cc(Cl)ccc42)CN(C)CC3)cn1` the “activity change, negative = cytotoxicity” value was 7.46% [at 70.9 µM].
For `Cc1cn[nH]c1`, the “activity change, negative = cytotoxicity” value was 2.68% [at 70.9 µM].
In the case of `CCOB(OCC)OCC`, the “activity change, negative = cytotoxicity” value is reported as -2.06%.
In the case of `CCCCC(CC)COC(=O)c1ccc(O)cc1` (stereo not given), the Potency is reported as 89.4 µM (active) and 80 µM (active).
In the case of `CC(=O)Nc1ccc(O)cc1`, the Potency is reported as “inactive”.
In the case of `NC(=O)c1nc(-c2cccc(-c3cc(F)ccc3OCC(F)(F)C(F)(F)F)c2)n[nH]1`, the Potency is reported as 101 µM (active).
In the case of `c1ccc(Sc2ccccc2)cc1`, the “activity change, negative = cytotoxicity” value is reported as -8.76%.
For `CC(CN(C)C)CN1c2ccccc2CCc2ccccc21` (stereo not given), the “activity change, negative = cytotoxicity” value was 3.96% [at 70.9 µM].
In the case of `CN(C)CCCN1c2ccccc2CCc2ccccc21`, the Potency is reported as “inactive”.
